# FBPA coupling cs = coupling enzyme interference in Giardia aldolase counter-screen | coupling enzyme system counterscreen, AmpLite Red fluorescence | activity change, negative = inhibition, % at 58.2 µM, hits read low | hit rate 0.67% among 290,000 | AID 2472; in the data active means activity change below about -30%
#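 Coupling enzymes only (glyceraldehyde-3-phosphate) + compound, at 57.5 uM final, 10 min RT; add substrate/coupling/AmpLite Red mix, 20 min RT; fluorescence ex 525/em 598 nm. Actives flag coupling-system interference.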
# Sfp PPTase inh = blocks B. subtilis Sfp PPTase activity; Q9F4F7; Biochemical Sfp PPTase activity, qHTS; Potency, µM, without a hit: largest response in the series, negative = inhibition, most hits filed as inhibitors; hit rate 3.5% among 310,000;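 further: the enzyme is Sfp with the accession as filed and its product quenches rhodamine fluorescence; potency means the concentration at half of the fitted maximal effect; 0% = enzyme reaction without inhibitor and -100% = no enzyme wells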
#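 Reaction rates are the 30-min fluorescence difference (ex 525, em 598 nm) in wells containing 15 nM Sfp, 5 uM rhodamine-CoA and 12.5 uM BHQ-2-YbbR at pH 7.6 with 10 mM MgCl2.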
# RGS12 GoLoco inh = inhibitors of human Gai1-RGS12 GoLoco interaction (red fluorophore); P63096; Gai1:RGS12 GoLoco peptide FP, rhodamine, 10 min; Potency, µM (doses to about 61.6 µM), for the others: top-dose activity, negative = inhibition, hits mostly inhibitors; hit rate 0.44% among 230,000; active means well fitted inhibition curve with a large enough effect, not every such curve was filed as active; inactive means no such curve, though single readings can be large or run the other way; further: potency means the concentration at half of the fitted maximal effect; nearly all actives have a fitted effect of over 30% in size
# Target sequence (P63096 whole entry, looked up): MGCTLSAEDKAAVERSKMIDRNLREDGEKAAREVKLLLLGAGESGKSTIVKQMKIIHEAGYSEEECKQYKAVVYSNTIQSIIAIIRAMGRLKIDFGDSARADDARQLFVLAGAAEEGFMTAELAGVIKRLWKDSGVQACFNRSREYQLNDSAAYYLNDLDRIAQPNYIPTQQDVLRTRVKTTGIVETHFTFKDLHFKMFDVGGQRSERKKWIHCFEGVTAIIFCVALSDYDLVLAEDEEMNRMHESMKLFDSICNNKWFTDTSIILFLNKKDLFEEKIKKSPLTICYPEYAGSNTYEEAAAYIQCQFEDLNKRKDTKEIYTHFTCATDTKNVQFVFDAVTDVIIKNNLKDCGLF
# KDM4E inh = inhibitors of human JMJD2E histone demethylase | JMJD2E catalytic domain, FDH-coupled NADH fluorescence (FDH is formaldehyde dehydrogenase) | hit rate 1.6% among 230,000 | Potency, µM (series often up to 57.1 µM), without a hit: at the highest dose activity change, negative = inhibition, usual class: inhibitors | B2RXH2; active means well fitted inhibition curve with a large enough effect, not every such curve was filed as active; inconclusive means small, poorly fitted or top-dose-only effect, or another doubt; inactive means no such curve, though single readings can be large or run the other way;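 further: potency means the concentration at half of the fitted maximal effect; 0% = wells with enzyme and -100% = buffer wells without enzyme; nearly all actives have a fitted effect of over 50% in size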
# NPSR antagonist = neuropeptide S receptor (human) antagonism, cAMP | CHO-NPSR cells, cAMP TR-FRET, antagonist mode | Potency, µM (doses to about 38.3 µM), inactives show at the highest dose activity change, negative = inhibition, hits mostly inhibitors | hit rate 1% among 220,000; further: potency means the concentration at half of the fitted maximal effect; nearly all actives have a fitted effect of over 50% in size
# ALDH1A1 block = blocks purified human ALDH1A1 activity; Purified ALDH1A1, NADH fluorescence, propionaldehyde substrate; Potency, µM (series often up to 75.3 µM), for the others: top-dose activity, negative = inhibition, most hits filed as inhibitors; hit rate 7.3% among 220,000; active means well fitted inhibition curve with a large enough effect, not every such curve was filed as active; inconclusive means small, poorly fitted or top-dose-only effect, or another doubt; inactive means no such curve, though single readings can be large or run the other way;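 further: potency means the concentration at half of the fitted maximal effect; plate controls were no enzyme wells and a reference inhibitor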
# Numbers without * were called inactive; ? = inconclusive; · = no result shown; ! = a repeat was not active; [ ] = another dose, or the depositor's remark. Only some compounds are listed: those with a hit (about 8.5% of all), similar ones and a draw of the others. Unless noted, the call rests on the fitted dose curve; in most records, active means well fitted curve in the direction sought with a large enough effect; inconclusive means small, poorly fitted or top-dose-only effect, or another doubt; inactive means no such curve, though single readings can be large; an effect the other way counts as inactive or inconclusive. Unless noted, on the % scale 0 is the no-effect control and ±100 the full control effect.
SMILES,FBPA coupling cs,Sfp PPTase inh,RGS12 GoLoco inh,KDM4E inh,NPSR antagonist,ALDH1A1 block
O=C(CNC(=O)c1ccccc1F)OCc1nc2ccccc2s1,6.3,9.8%,12.0%,-18.6%,8.3%,1.6%
COC(=O)CCC(=O)OC1(C)C(=O)C2=CN(CCCOC(C)C)C(c3ccc(OC)cc3)=CC2=C(Br)C1=O (stereo not given),-41.1*,-19.4%,23.9%,4.47µM*,-19.7%,·
CNc1ccc(Br)cc1C(O)c1ccccc1 (stereo not given),-17.9,89.1µM*,2.3%,-1.2%,-12.3%,·
CCN1CCN(CC(=O)Nc2c(OC)cccc2OC)CC1,0.3,79.4µM*,·,·,·,·
COc1cccc(/C=C2/NC(=O)N(CC(=O)Nc3ccc(C)cc3)C2=O)c1OCc1cccc(C(=O)O)c1,6.3,?,·,·,·,·
Cc1nn(C)c(C)c1NC(=O)c1ccnn1C,-0.8,9.9%,0.1%,2.6%,-2.9%[46.1 µM],17.8µM*
O=C1c2oc3ccccc3c(=O)c2C(c2cccc(O)c2)N1CCCN1CCOCC1 (stereo not given),2.9,-12.6%,0.3%,-0.1%,-0.6%[46.1 µM],?
Clc1cccc(Nc2nnc(-c3ccccc3)c3ccccc23)c1,-6.1,13.4%,0.9%,11.2µM*,·,?
CCOC(=O)C1=C(C)C(c2ccccc2)NC(=S)N1 (stereo not given),5.0,0.1%,0.3%,0.1%,1.4%[46.1 µM],2.51µM*
CC(C)(C)C1=CC=C(C(C)(C)C)C(=O)C1=O,-59.6*,1.58µM*,-31.1%,-13.3%,56.3%,1.58µM*
CN(C)CCCN(C(=O)c1cc(-c2cccs2)nc2ccccc12)c1nc2c(F)cccc2s1,·,79.4µM*,·,·,·,·
CCc1cccc2c(C(=O)COC(=O)c3ccc([N+](=O)[O-])s3)c[nH]c12,-4.4,1.5%,3.7%,-18.5%,-11.1%,12.6µM*
Cc1cccc(C(=O)Nc2sc(C)c(-c3ccccc3)c2C#N)c1,-7.1,?,-1.1%,?,-38.8%[46.1 µM],?
COc1ccc(CCNC(=O)C2CCN(C(=O)c3ccc(C(C)(C)C)cc3)CC2)cc1,-0.2,15.4%,·,·,·,·
Fc1ccc(-c2nnc3sc(C4COc5ccccc5O4)nn23)cc1 (stereo not given),0.2,-8.2%,-3.3%,-5.4%,-20.3%[46.1 µM],0.9%
O=S(=O)(c1ccc2ccccc2c1)N1CCN(Cc2ccccn2)CC1,-3.5,70.8µM*,-21.9%,-0.3%,18.0%,1.3%
CCn1c(SCC(=O)Nc2ccc(C)cc2)nc2nc3c(cc2c1=O)COC(C)(C)C3,-2.6,-16.3%,-11.9%,-5.9%,39.9%,?
CC(C)(C)c1ccc(C(=O)Nc2ccc(Cl)cc2)cc1,-0.6,-5.6%,5.2%,4.0%,-1.3%,4.2%
C/C(=N\N1C(=O)CSC1=S)c1ccc(Br)cc1,0.6,?,88.1%,-4.1%,5.4%,25.1µM*
CN(C(=O)c1cnc(N2CCN(c3ncccn3)CC2)c2ccccc12)c1ccc(Cl)cc1,-19.2,56.2µM*,4.1%,-0.4%,-5.2%[46.1 µM],8.8%
O=C(Cn1nc(Cl)nc1Cl)c1ccc2c(c1)OCCO2,3.2,5.8%,-13.6%,-3.7%,-3.4%[46.1 µM],1.12µM*
CC1(C)CC1C(=O)N/C(=C/CCCCSCC(N)C(=O)O)C(=O)O (stereo not given),3.7,-4.7%,·,·,·,·
N#C/C(=C\c1c(N2CCCCC2)nc2ccccn2c1=O)C(=O)NCc1ccco1,1.6,7.9%,7.0%,?,-7.2%,28.2µM*
CCCCN1CN(S(=O)(=O)c2cccs2)c2nc3ccccc3nc21,-5.4,?,-4.9%,?,?,?
O=C(NCc1ccccc1F)C1CCCN1S(=O)(=O)c1ccc(Cl)cc1 (stereo not given),3.5,8.3%,·,·,·,·
O=C(OCC(=O)N1CCN(c2ccccc2)CC1)c1ccc(O)cc1O,·,-6.9%,·,·,·,·
Cc1cc(N2C(=O)Cc3ccccc3C2=O)ccc1C(C)C,0.0,0.3%,·,·,·,·
COC(=O)c1cc(C(=O)NCc2ccc3c(c2)OCO3)cc([N+](=O)[O-])c1,0.7,4.4%,·,·,·,·
Fc1ccc(Nc2ccnc(-c3ccoc3)n2)cc1,-2.0,?,40.5%,·,·,31.6µM*
